Screening data deposited in PubChem BioAssay by National Center for Advancing Translational Sciences (NCATS).
TRHR enhancer: allosteric enhancers of human TRH receptor; P34981; TRHR cells, fluo-8 calcium fluorescence, EC20 TRH enhancement; enhancement, % at 2 µM; 360,000 tested, 0.66% active; AID 493056; in the data active = enhancement above about 30%
Target sequence (P34981 whole entry, looked up): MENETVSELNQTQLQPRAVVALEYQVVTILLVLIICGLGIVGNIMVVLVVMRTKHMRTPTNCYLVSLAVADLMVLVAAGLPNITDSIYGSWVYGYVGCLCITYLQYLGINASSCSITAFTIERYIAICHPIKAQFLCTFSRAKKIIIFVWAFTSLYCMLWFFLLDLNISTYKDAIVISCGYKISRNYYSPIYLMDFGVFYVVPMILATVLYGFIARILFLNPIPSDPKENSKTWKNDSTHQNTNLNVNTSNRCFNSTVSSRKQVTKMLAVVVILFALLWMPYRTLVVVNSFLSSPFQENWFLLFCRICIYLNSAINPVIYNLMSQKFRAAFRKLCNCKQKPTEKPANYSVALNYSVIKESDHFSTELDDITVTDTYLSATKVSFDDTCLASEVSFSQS
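Enhancer read-out: after compound pinning and an initial kinetic agonist-mode read, an EC20 of TRH (10 nM final) was injected and fluo-8 calcium signal (Ex 480/Em 530) followed at 1 s/cycle for 100 cycles in TRHR-expressing cells.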
D1 PAM: enhances dopamine response at the human D1 receptor. P21728. HEK293 TREx D1 cells, calcium flux, dopamine EC20 potentiation. potentiation, % at 10 µM. 360,000 tested, 0.036% active. AID 504651; in the data active = potentiation above about 30%
D1 agonist: human D1 receptor agonism; P21728; HEK293 T-REx D1 cells, calcium flux, agonist mode; activation, % at 2 µM; 360,000 tested, 1% active
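Inducible HEK293 T-REx D1 cells, force-coupled to calcium signalling, were plated at 4000 cells/well with tetracycline and held overnight at 30 C. After no-wash calcium dye loading, compound-evoked calcium rise over 180 s flagged agonists.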
D1 antag: human D1 dopamine receptor antagonism; P21728; HEK293 TREx D1 cells, calcium flux, dopamine EC80; hits give low values; activity change, negative = inhibition, % at 10 µM; 360,000 tested, 3.2% active; AID 504652; in the data active = activity change below about -30%
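Kinetic fluorescence of a calcium dye serves as the read-out. D1-expressing Hek293 Trex cells, induced overnight at 30 C, are exposed to compound for 180 s before an EC80 dopamine addition, then read 180 s further.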
TRHR ag: activates the human TRH receptor; 360,000 tested, 0.18% active; activation, % at 2 µM; TRHR cells, calcium flux fluo-8, FDSS agonist mode; P34981; AID 493084
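Read-out: compound-evoked intracellular calcium rise in TRHR cells, fluo-8 dye, kinetic FDSS fluorescence at 1 s/cycle following a 10-cycle baseline. Cells cultured overnight before dye loading (30 min–1.5 h, RT).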
Large screens that a line does not name were inactive; ! = a repeat was not active. Compounds with a hit are over-represented: about 4.7% of the library has one in this group of screens. Cut-off read from the data, not from the text of the source, unless noted: active = activation above about 30%; inactive = the rest.

NC(=O)C1CCN(C2CC(=O)NC2=O)CC1 (stereo not given)	D1 antag -37
CCc1c(C)c2cc(Cl)c(O)c(CN(C)C)c2oc1=O	none
CCOC(=O)C1=C(C)N(c2ccc(Cl)cc2)C(=O)NC1c1cccc([N+](=O)[O-])c1 (stereo not given)	none
O=C(NCc1ccccc1Cl)c1cc2c(s1)-c1ccccc1SC2	none
ClC(Cl)(Cl)c1nc2ccccc2n2nncc12	none
Nc1nonc1C(=O)NCCNCc1ccccc1F	none
COc1cccc(-c2csc3nc[nH]c(=O)c23)c1	D1 antag -34
O=C(Cn1cncn1)NCc1ccccc1Br	none
O=[N+]([O-])c1ccc(NC(=S)N2CCc3ccccc3C2)cc1	D1 antag -33
NC(=O)COc1ccc(=O)n(-c2ccccc2)n1	D1 antag -42 (no result: D1 PAM)
CCCn1cccc(C(=O)Nc2ccc(OC)cc2)c1=O	none
Nc1c(C(=O)O)nnn1Cc1ccccc1	none
O=C(CCN1CCN(c2ccccc2F)CC1)Nc1cccc(F)c1	D1 antag -43
Cc1ccc2[nH]c(CSc3nnc(NC(=O)c4ccccc4C)s3)cc(=O)c2c1	none
CC(C)(C)[C@@H]1C=C(C(N)=O)O[C@H](OCc2ccc(CO)cc2)C1	none
N#C/C(=C\c1sc(N2CCOCC2)nc1-c1ccccc1)C(=O)Nc1cccc2ccccc12	D1 agonist 40
CCOc1ccccc1CNc1nc2nc(C)cc(C)n2n1	none
CN(C)S(=O)(=O)c1ccc(NCC2COc3ccccc3O2)c([N+](=O)[O-])c1 (stereo not given)	none
CCCOc1ccc(Oc2ccc(S(=O)(=O)N3CCN(C)CC3)cn2)cc1	D1 antag -37.5
Cc1ccc(-c2nc(N)sc2CC(=O)OCC(=O)NCC2CCCO2)cc1 (stereo not given)	D1 antag -42
CSCCC(NS(=O)(=O)c1ccc2c(c1)oc(=O)n2C)C(=O)NCCc1ccc(C)cc1 (stereo not given)	none
O=C(O)c1ccc(NC(=S)N2CCCCC2)cc1	D1 antag -73
Nc1c(S(=O)(=O)c2ccccc2)c2nc3ccccc3nc2n1CCN1CCOCC1	none
COc1ccccc1C(=O)Nc1ccncc1	TRHR enhancer 35
O=C(Nc1cccc(NC(=O)c2ccc(Cl)cc2)n1)c1ccc(Cl)cc1	D1 antag -33
CCOC(=O)c1nc(-c2ccccc2)oc1N(C)C	TRHR enhancer 30
COc1ccc(NC(=O)CCCC(=O)NCCc2ccc(OC)c(OC)c2)cc1	none
CCN(CC)CCn1c2ccc(F)cc2c2nc(C)sc21	none
CC/C=C(/NC(C)=O)c1ccccc1	none (no result: D1 antag)
N#Cc1nc(Cc2cccc3ccccc23)oc1NCCCn1ccnc1	none
S=C(NC1CCCCC1)N1CCN(c2ncccn2)CC1	none
CC(C(=O)OCC(=O)Nc1ccc2c(c1)OCO2)N1C(=O)c2ccccc2C1=O (stereo not given)	none
OC(CN1CCC(Cc2ccccc2)CC1)c1ccccc1 (stereo not given)	none
COc1ccc(Nc2nc(Cl)nc(N3CCN(c4ccc(OC)cc4)CC3)n2)cc1	none
Cc1cccn2c(CN3CCCN(C=O)CC3)c(C(=O)N(C)CCc3ccccc3)nc12	none
COC(=O)c1sc(S(=O)(=O)N2CCC(C(N)=O)CC2)c(C(=O)OC)c1C	none
Oc1ccc(CCNc2ncnc3ccc(Cl)cc23)cc1	D1 antag -40
O=C(Nc1nnc(S(=O)(=O)N2CCc3ccccc32)s1)c1ccccc1	none
Cc1ccc(-c2nc(CS(=O)CC(=O)NCCCc3ccccc3)c(C)o2)cc1 (stereo not given)	none
Cc1cccc(-c2noc(-c3ccc4c(c3)OCO4)n2)c1	D1 antag -45.5
C=CCn1cc(/C=C/c2cc[n+](C)cc2)c2ccccc21	D1 agonist 38.3
CCC1=C(OC(=O)N(CC)CC)N2C(=O)OC(=NCC(=O)OC)[C@]2(C)[C@H]2C1=CC[C@H]1C(=O)N(CC)C(=O)[C@H]12	none
CC(C(=O)OCC(=O)c1ccc(Br)cc1)N1C(=O)C2C3C=CC(C3)C2C1=O (stereo not given)	none
Cc1ccccc1-c1ccnc2[nH]n(-c3ccccc3)c(=O)c12	D1 antag -36.6!
c1ccc(-c2c(-c3ccccc3)n(Cc3ccco3)c3ncnc(NCCCn4ccnc4)c23)cc1	D1 agonist 52
CCC1=Nc2cc(C(=O)NCc3cccnc3)ccc2Sc2ccc(C)cc21	D1 antag -76
Cc1nc2nncn2c(NCc2ccc(F)cc2)c1C	none
O=C(CCCOc1ccccc1)NN1C(=O)NC2(CCCCC2)C1=O	D1 antag -43
CCc1ccc(NC(=O)c2cc3sc(Cl)cc3n2C)cc1	D1 antag -42.7
N=c1sccn1CC(=O)Nc1ccc(SC(F)F)cc1	D1 agonist 46
O=C(Nc1ccccc1)c1sc(N2CCOCC2)nc1-c1ccccc1	none
CCOC(=O)C1CCN(S(=O)(=O)c2ccc(CNC(=O)c3ccccc3)s2)CC1	none
COc1ccccc1N/C(N)=N/c1nc(C(F)(F)F)cc(=O)[nH]1	D1 antag -57
CCOc1ccc(CCn2c3c(c(=O)[nH]c2=O)C(NC(=O)c2cccc(F)c2)(C(F)(F)F)C(=O)N3)cc1OCC (stereo not given)	none
Cc1ccc(Cn2nnc(C(=O)Nc3cccc(C)c3C)c2N)cc1	D1 agonist 94
COc1ccc(-c2nnn(CC(=O)N(CCCN3CCOCC3)C(C(=O)NC3CCCC3)c3ccco3)n2)cc1 (stereo not given)	D1 antag -32
